Assay results: PMC7862700, “An all-to-all approach to the identification of sequence-specific readers for epigenetic DNA modifications on cytosine”

How the values were obtained:
Experiment in all cases: DAPPL (digital affinity profiling via proximity ligation, sequencing); 10 mM Tris-HCl pH 7.5, 50 mM NaCl, 1 mM DTT, 4% glycerol, room temperature, 30 min; GST-TFs on glutathione beads, 16-mer random dsDNA library, 0.1% formaldehyde crosslink after washing; high values mean tight binding
FLI1 = target: T1, FLI1 (Homo sapiens, UniProt Q01543 1-452); details: protein: recombinant; tags: N-terminal GST; dsDNA, one strand shown
T1 sequence: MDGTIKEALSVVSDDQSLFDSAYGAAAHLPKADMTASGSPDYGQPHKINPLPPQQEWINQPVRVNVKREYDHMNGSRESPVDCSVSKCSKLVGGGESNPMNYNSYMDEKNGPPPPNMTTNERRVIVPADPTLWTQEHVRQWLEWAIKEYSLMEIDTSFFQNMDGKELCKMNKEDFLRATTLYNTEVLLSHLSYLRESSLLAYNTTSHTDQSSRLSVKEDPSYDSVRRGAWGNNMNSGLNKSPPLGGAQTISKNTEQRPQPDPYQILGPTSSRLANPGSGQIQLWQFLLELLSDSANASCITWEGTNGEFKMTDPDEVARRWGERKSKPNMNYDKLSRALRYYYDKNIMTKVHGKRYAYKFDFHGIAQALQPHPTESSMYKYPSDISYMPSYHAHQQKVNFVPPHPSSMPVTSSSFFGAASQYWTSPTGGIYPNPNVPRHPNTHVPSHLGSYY
How it was run: (§1)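 Human transcription factors fused to GST were expressed in yeast, captured on glutathione beads, given DNA barcodes and pooled with a GST-only negative control. Pools were incubated with 200 nmole of a 16-mer random double-stranded DNA library in Tris/NaCl/DTT/glycerol buffer at room temperature for 30 min. They were then washed, crosslinked with 0.1% formaldehyde, proximity-ligated (BsaI/T4 ligase, 1 h, 37 °C), PCR-amplified and sequenced on an Illumina NextSeq500. Binding signal is each 6-mer's read frequency for a factor divided by its frequency for the GST control.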

ELK1 = target: T2, ELK1 (Homo sapiens, UniProt P19419 1-428); details: protein: recombinant; tags: N-terminal GST; dsDNA, one strand shown
T2 sequence: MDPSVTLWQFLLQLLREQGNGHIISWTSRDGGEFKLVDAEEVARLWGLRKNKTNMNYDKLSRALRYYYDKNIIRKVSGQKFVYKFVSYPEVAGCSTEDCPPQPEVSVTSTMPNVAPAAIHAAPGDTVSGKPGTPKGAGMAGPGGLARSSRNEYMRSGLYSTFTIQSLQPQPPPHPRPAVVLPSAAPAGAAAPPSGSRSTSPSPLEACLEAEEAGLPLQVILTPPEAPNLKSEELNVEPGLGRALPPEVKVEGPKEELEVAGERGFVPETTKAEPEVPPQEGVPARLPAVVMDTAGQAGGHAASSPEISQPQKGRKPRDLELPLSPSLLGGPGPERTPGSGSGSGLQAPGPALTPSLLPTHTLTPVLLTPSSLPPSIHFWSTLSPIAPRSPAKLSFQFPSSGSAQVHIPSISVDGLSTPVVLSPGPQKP
How it was run: as §1

GABPA = target: T3, GABPA (Homo sapiens, UniProt Q06546 1-454); details: protein: recombinant; tags: N-terminal GST; dsDNA, one strand shown
T3 sequence: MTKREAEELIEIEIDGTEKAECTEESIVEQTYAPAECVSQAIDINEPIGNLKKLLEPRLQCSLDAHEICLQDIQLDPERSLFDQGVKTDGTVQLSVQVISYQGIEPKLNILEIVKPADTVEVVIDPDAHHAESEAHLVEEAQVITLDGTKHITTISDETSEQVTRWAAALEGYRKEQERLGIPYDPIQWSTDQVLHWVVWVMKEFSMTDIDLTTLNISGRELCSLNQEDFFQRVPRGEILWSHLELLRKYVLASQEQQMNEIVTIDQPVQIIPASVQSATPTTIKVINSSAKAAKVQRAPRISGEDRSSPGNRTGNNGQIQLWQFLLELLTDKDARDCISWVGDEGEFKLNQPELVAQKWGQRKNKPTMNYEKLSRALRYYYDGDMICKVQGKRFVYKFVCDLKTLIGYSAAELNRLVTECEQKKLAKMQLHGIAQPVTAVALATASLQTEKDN
How it was run: as §1

ERG = target: T4, ERG (Homo sapiens, UniProt P11308 1-479); details: protein: recombinant; tags: N-terminal GST; dsDNA, one strand shown
T4 sequence: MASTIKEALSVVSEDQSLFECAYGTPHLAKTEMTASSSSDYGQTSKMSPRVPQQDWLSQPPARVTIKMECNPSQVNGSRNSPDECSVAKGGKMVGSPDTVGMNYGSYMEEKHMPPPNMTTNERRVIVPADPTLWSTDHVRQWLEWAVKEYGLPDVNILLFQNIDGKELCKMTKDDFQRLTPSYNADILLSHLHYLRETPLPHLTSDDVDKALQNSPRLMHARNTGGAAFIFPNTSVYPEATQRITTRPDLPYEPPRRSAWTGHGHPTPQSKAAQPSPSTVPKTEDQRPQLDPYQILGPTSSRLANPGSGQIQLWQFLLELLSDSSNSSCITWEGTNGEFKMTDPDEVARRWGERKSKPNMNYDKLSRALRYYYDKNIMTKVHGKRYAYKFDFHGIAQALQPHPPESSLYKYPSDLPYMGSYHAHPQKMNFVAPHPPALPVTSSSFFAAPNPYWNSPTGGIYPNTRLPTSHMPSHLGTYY
How it was run: as §1

ELF1 = ELF1 (Homo sapiens, UniProt P32519 1-619); details: protein: recombinant; tags: N-terminal GST; dsDNA, one strand shown
ELF1, sequence (P32519 whole entry): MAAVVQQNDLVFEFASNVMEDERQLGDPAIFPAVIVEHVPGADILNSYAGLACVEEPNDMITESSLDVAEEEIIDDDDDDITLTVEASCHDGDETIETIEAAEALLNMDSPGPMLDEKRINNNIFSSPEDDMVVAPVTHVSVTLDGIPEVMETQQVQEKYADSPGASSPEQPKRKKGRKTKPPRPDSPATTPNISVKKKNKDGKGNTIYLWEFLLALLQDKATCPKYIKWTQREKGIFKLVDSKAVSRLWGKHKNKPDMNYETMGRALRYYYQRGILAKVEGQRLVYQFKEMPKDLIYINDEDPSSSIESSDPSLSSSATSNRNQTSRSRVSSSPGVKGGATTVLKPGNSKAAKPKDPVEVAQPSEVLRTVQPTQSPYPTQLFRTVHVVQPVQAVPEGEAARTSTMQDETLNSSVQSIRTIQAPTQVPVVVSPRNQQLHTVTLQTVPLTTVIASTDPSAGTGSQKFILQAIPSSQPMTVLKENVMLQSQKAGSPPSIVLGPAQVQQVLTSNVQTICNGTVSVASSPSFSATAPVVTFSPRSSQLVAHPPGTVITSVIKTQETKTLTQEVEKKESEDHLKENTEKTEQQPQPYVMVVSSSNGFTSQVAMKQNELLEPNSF
How it was run: as §1

EHF = target: T5, EHF (Homo sapiens, UniProt Q9NZC4 1-300); details: protein: recombinant; tags: N-terminal GST; dsDNA, one strand shown
T5 sequence: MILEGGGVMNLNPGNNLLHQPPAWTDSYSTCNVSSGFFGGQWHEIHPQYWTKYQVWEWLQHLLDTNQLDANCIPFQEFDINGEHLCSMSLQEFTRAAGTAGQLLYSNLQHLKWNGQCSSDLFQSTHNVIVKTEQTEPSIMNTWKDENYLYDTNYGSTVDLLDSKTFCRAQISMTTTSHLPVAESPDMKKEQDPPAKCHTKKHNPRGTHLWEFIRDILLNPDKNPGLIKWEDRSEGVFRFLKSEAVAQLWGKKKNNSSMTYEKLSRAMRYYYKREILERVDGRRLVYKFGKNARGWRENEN
How it was run: as §1

SPI1 = SPI1 (Homo sapiens, UniProt P17947 1-270); details: protein: recombinant; tags: N-terminal GST; dsDNA, one strand shown
How it was run: as §1

SPIB = SPIB (Homo sapiens, UniProt Q01892 1-262); details: protein: recombinant; tags: N-terminal GST; dsDNA, one strand shown
SPIB, sequence (Q01892 whole entry): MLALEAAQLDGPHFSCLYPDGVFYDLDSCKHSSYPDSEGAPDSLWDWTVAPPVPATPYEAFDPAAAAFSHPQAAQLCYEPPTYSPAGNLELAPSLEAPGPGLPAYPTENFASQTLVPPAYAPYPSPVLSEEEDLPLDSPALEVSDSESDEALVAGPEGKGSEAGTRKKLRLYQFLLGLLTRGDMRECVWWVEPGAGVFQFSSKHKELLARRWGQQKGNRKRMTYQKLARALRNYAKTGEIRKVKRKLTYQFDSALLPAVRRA
How it was run: as §1

ELK3 = target: T6, ELK3 (Homo sapiens, UniProt P41970 1-407); details: protein: recombinant; tags: N-terminal GST; dsDNA, one strand shown
T6 sequence: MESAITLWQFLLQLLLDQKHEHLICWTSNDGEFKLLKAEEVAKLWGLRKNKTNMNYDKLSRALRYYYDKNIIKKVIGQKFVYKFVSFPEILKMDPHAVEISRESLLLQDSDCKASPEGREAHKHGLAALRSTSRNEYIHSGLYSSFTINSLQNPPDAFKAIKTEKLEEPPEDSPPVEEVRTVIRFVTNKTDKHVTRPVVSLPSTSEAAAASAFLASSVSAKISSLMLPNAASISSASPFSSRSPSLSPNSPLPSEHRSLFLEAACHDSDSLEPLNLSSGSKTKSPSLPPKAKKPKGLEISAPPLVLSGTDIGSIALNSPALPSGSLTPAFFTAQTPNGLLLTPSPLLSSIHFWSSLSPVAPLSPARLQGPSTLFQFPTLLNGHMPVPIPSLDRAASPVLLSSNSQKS
How it was run: as §1

FEV = target: T7, FEV (Homo sapiens, UniProt Q99581 1-238); details: protein: recombinant; tags: N-terminal GST; dsDNA, one strand shown
T7 sequence: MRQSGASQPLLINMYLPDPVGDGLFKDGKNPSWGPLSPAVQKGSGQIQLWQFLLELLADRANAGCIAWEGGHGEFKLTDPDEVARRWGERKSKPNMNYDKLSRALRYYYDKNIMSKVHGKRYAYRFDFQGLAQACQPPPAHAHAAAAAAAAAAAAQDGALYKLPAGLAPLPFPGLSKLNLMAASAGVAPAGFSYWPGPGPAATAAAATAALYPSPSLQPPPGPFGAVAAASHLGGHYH
How it was run: as §1

ETV5 = ETV5 (Homo sapiens, UniProt P41161 1-510); details: protein: recombinant; tags: N-terminal GST; dsDNA, one strand shown
ETV5, sequence (P41161 whole entry): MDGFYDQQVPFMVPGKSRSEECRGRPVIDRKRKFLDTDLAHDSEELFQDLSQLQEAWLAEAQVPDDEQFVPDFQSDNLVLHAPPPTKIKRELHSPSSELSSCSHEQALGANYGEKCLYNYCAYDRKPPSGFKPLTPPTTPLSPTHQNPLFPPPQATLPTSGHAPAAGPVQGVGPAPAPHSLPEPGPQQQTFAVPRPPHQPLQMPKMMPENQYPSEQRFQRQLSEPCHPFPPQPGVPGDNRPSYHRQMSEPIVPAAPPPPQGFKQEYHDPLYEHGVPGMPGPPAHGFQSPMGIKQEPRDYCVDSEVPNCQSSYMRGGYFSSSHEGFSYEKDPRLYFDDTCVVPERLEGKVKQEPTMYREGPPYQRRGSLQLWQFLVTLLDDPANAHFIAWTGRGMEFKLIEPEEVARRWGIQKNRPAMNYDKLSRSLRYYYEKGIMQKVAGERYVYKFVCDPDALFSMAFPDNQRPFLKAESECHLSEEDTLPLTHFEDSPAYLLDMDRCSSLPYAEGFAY
How it was run: as §1

HSF1 = HSF1 (Homo sapiens, UniProt Q00613 1-529); details: protein: recombinant; tags: N-terminal GST; chain copies: 3; dsDNA, one strand shown
HSF1, sequence (Q00613 whole entry): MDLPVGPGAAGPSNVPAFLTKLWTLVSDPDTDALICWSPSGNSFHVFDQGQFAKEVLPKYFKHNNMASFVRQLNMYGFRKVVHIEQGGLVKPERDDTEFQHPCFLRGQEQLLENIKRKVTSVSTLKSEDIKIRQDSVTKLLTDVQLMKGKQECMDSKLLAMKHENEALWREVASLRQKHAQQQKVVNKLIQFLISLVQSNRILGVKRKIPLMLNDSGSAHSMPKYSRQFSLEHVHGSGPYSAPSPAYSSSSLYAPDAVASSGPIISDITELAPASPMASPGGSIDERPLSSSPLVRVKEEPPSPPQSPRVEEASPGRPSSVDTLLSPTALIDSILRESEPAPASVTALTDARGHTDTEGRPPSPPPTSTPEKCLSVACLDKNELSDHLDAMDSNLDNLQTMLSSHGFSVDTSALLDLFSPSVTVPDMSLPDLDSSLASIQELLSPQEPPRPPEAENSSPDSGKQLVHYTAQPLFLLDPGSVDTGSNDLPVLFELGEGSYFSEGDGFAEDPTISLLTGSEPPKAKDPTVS
How it was run: as §1

SPIC = target: T8, SPIC (Homo sapiens, UniProt Q8N5J4 1-248); details: protein: recombinant; tags: N-terminal GST; dsDNA, one strand shown
T8 sequence: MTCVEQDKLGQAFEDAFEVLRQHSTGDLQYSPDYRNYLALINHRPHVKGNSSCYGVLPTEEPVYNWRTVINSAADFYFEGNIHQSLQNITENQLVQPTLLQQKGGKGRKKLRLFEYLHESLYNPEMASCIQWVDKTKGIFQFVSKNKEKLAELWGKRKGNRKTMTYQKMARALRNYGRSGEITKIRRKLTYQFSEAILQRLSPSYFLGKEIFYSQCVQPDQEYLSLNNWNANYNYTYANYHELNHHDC
How it was run: as §1

ELF4 = ELF4 (Homo sapiens, UniProt Q99607 1-663); details: protein: recombinant; tags: N-terminal GST; dsDNA, one strand shown
ELF4, sequence (Q99607 whole entry): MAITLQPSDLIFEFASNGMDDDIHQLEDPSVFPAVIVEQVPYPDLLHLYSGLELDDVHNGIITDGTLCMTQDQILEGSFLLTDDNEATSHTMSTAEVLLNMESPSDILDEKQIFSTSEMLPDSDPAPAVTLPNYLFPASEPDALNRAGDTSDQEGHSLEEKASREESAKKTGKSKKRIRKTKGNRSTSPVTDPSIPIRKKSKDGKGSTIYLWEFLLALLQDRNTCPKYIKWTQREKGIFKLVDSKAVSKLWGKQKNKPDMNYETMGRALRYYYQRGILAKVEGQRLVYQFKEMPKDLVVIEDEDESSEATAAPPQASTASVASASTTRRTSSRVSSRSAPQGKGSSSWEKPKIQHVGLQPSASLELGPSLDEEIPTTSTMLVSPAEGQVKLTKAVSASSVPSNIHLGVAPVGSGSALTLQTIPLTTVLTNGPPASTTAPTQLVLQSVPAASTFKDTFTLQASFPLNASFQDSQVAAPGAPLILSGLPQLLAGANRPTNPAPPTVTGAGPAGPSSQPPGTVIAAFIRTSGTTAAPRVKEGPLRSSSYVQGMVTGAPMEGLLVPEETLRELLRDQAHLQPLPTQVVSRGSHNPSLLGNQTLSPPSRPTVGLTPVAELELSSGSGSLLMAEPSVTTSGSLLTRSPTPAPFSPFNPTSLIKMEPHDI
How it was run: as §1

ELK4 = target: T9, ELK4 (Homo sapiens, UniProt P28324-2 1-405); details: protein: recombinant; tags: N-terminal GST; dsDNA, one strand shown
T9 sequence: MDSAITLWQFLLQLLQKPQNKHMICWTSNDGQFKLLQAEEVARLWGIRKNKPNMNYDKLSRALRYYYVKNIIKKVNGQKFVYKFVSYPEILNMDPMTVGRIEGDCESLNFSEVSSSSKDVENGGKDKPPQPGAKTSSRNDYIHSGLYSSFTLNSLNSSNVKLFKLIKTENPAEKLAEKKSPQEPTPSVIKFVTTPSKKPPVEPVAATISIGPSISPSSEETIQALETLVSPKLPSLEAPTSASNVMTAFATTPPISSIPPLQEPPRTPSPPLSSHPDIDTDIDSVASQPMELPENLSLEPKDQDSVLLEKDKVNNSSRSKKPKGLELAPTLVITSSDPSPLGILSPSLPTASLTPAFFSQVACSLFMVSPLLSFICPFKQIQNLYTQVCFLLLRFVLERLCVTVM
How it was run: as §1

ETV2 = target: T10, ETV2 (Homo sapiens, UniProt O00321 1-342); details: protein: recombinant; tags: N-terminal GST; dsDNA, one strand shown
T10 sequence: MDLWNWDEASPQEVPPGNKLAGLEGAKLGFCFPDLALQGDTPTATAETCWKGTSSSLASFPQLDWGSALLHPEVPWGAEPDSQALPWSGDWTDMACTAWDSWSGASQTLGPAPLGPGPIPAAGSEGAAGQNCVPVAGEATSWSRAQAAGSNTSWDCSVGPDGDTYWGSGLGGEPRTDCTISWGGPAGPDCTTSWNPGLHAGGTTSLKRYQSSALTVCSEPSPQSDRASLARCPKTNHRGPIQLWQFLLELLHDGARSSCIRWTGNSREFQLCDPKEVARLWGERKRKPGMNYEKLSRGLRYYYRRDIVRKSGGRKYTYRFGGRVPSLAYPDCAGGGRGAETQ
How it was run: as §1

ELF3 = target: T11, ELF3 (Homo sapiens, UniProt P78545 1-371); details: protein: recombinant; tags: N-terminal GST; dsDNA, one strand shown
T11 sequence: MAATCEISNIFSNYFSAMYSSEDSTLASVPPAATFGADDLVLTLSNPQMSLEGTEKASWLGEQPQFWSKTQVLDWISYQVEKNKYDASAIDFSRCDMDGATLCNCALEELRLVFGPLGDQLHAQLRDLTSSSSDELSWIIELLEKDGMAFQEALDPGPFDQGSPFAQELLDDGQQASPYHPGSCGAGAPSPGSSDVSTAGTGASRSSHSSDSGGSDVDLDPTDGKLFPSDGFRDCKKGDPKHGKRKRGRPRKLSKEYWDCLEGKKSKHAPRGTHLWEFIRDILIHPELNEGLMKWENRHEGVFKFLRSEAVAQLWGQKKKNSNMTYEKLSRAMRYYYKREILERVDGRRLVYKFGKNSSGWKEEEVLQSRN
How it was run: as §1

CRX = CRX (Homo sapiens, UniProt O43186 1-299); details: protein: recombinant; tags: N-terminal GST; dsDNA, one strand shown
CRX, sequence (O43186 whole entry): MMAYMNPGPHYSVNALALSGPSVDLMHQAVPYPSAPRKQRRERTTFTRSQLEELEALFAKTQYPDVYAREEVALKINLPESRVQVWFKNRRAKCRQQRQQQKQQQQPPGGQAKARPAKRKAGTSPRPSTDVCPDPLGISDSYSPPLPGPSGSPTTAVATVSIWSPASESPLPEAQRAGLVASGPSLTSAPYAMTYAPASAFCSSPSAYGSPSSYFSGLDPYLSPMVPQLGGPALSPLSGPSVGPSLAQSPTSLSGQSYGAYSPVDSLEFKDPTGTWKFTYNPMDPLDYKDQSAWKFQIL
How it was run: as §1

ETV1 = ETV1 (Homo sapiens, UniProt P50549 1-477); details: protein: recombinant; tags: N-terminal GST; dsDNA, one strand shown
ETV1, sequence (P50549 whole entry): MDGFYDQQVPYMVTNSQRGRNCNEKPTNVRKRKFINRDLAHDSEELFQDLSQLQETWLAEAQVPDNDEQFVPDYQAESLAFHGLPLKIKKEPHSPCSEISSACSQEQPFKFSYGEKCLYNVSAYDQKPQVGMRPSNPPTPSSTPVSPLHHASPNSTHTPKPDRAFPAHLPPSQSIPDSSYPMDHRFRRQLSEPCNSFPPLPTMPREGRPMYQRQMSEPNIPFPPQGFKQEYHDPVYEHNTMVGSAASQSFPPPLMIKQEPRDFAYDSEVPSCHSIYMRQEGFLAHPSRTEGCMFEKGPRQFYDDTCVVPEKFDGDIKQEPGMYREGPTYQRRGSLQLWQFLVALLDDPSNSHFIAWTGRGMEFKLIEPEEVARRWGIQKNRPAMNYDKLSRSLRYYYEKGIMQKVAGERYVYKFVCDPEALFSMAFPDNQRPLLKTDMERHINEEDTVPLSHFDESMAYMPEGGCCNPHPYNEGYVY
How it was run: as §1

Sequence: TAGTTT
- binding signal (FLI1): 1.23 fold enrichment (6-mer frequency, TF over GST control)
- binding signal (ELK1): 1.19 fold enrichment (6-mer frequency, TF over GST control)
- binding signal (GABPA): 1.25 fold enrichment (6-mer frequency, TF over GST control)
- binding signal (ERG): 1.14 fold enrichment (6-mer frequency, TF over GST control)
- binding signal (ELF1): 1.22 fold enrichment (6-mer frequency, TF over GST control)
- binding signal (EHF): 1.21 fold enrichment (6-mer frequency, TF over GST control)
- binding signal (SPI1): 1.12 fold enrichment (6-mer frequency, TF over GST control)
- binding signal (SPIB): 1.13 fold enrichment (6-mer frequency, TF over GST control)
- binding signal (ELK3): 1.23 fold enrichment (6-mer frequency, TF over GST control)
- binding signal (FEV): 1.09 fold enrichment (6-mer frequency, TF over GST control)
- binding signal (ETV5): 1.18 fold enrichment (6-mer frequency, TF over GST control)
- binding signal (HSF1): 1.27 fold enrichment (6-mer frequency, TF over GST control)
- binding signal (SPIC): 1.21 fold enrichment (6-mer frequency, TF over GST control)
- binding signal (ELF4): 1.21 fold enrichment (6-mer frequency, TF over GST control)
- binding signal (ELK4): 1.4 fold enrichment (6-mer frequency, TF over GST control)
- binding signal (ETV2): 1.17 fold enrichment (6-mer frequency, TF over GST control)
- binding signal (ELF3): 1.34 fold enrichment (6-mer frequency, TF over GST control)
- binding signal (CRX): 1.3 fold enrichment (6-mer frequency, TF over GST control)
- binding signal (ETV1): 1.24 fold enrichment (6-mer frequency, TF over GST control)
